Bioassay records: PubChem, National Center for Advancing Translational Sciences (NCATS)
Sampled rows, rich in hits. Any-hit rate of the full collection: about 3%.
LmPK inh: inhibitors of Leishmania mexicana pyruvate kinase; purified LmPK, Kinase-Glo ATP luminescence, 1 h; AID 1721; Q27686; Potency, µM (titrated, usually from 57.5 µM), hits mostly inhibitors; hit rate 0.37% among 290,000
Target sequence (Q27686 whole entry, looked up): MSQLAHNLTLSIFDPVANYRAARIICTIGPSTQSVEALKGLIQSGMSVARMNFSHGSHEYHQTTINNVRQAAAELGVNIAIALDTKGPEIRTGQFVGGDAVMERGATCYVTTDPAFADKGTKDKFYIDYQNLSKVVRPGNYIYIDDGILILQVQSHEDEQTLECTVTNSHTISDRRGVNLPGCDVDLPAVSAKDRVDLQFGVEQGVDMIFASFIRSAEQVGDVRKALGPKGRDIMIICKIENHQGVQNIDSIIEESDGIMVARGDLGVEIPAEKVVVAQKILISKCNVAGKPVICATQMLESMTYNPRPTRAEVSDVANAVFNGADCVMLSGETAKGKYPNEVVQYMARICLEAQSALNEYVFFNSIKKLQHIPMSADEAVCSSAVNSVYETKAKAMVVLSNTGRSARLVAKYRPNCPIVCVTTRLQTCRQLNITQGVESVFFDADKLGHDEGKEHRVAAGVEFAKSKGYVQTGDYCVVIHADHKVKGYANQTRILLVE
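Purified LmPK (0.1 nM) with 0.5 mM PEP and 0.1 mM ADP in imidazole buffer pH 7.2 with MgCl2/KCl, 1 h at room temperature. ATP formed was read by luciferase luminescence and normalized to no-enzyme and uninhibited controls.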
TbPYK inhibitor: blocks Trypanosoma brucei pyruvate kinase; AID 624173; Q57TT1; TbPYK enzyme, Kinase-Glo Plus ATP luminescence, 45 min; Potency, µM (series often up to 76.8 µM), hits mostly inhibitors; hit rate 0.12% among 410,000; further: nearly all actives have a fitted effect of over 50% in size
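TbPYK + substrate in 50 mM TEA pH 7.2, 100 mM KCl, 10 mM MgCl2, 0.05% BSA, 0.01% Tween-20; cpd pinned; ADP 130 uM final; 45 min RT; Kinase-Glo Plus 10 min; luminescence endpoint.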
RE007 growth inh: less growth of the S. pombe RE007 Vpr strain | Potency, µM (doses to about 92.2 µM), hits mostly inhibitors | S. pombe RE007 Vpr strain, BacTiter-Glo ATP luminescence, 24 h | hit rate 0.21% among 360,000; active means well fitted falling curve with a large enough effect; inconclusive means small, poorly fitted or top-dose-only effect; inactive means no such curve, though single readings can be large or run the other way; further: nearly all actives have a fitted effect of over 50% in size
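Fission yeast strain RE007, carrying one chromosomally integrated HIV-1 vpr copy, was seeded at OD 0.01 in PMG+AL medium with 23 nL pinned compound. After 24 h at 30 °C and 99% humidity, viability was read by BacTiter-Glo luminescence.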
Sm TGR inh: S. mansoni TGR enzyme inhibition; Potency, µM (highest dose often 114 µM), most hits filed as inhibitors; Q962Y6; AID 485364; hit rate 3% among 360,000; purified TGR, DTNB reduction, TNB absorbance 405 nm; further: nearly all actives have a fitted effect of over 60% in size
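TGR 20 nM + NADPH 100 uM (dispensed conc.), cpd preinc 15 min RT; start with NADPH (500 uM addition) then DTNB (15 mM addition). Kinetic TNB absorbance, 405 nm filter. Four-parameter Hill fit across titration.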
A number is an active result; . = inactive; ? = inconclusive; / = not tested or not shown; [ ] = another dose, or the depositor's remark. Unless noted, the call rests on the fitted dose curve; in most records, active means well fitted curve in the direction sought with a large enough effect; inconclusive means small, poorly fitted or top-dose-only effect, or another doubt; inactive means no such curve, though single readings can be large; an effect the other way counts as inactive or inconclusive.

SMILES	LmPK inh	TbPYK inhibitor	RE007 growth inh	Sm TGR inh
CCOC(=O)N1CCN(Cc2cc(Cl)c3cccnc3c2O)CC1	.	.	?	32µM
COc1ccc(C(=O)CCNc2ccc(F)cc2)cc1	.	.	.	3.2µM
CC(C1CC2CCC1C2)n1c(-c2cccs2)n[nH]c1=S (stereo not given)	5.01µM	?	.	.
COc1cccc(-c2cc(C(F)(F)F)nc(NCCc3ccccc3)n2)c1	/	.	/	.
Cc1ccc(OCC(=O)N(Cc2ccco2)Cc2ccc(C)o2)cc1	/	.	/	.
COc1cc(C(=O)O)ccc1O	.	.	.	.
Cc1ccc(-c2nnc(Sc3nc4ccccc4o3)c3ccccc23)cc1	.	.	.	.
O=C1NC(=O)/C(=C/c2cccc(O)c2)N1	.	.	.	.
CCOC(=O)c1c(C)nn(-c2ccc(NC(=O)c3c(C)noc3C)cc2)c1C	.	.	.	.
O=S(=O)(c1ccccc1)c1ncc(C(F)(F)F)cc1Cl	.	.	.	3.98µM
Oc1ccc2ccccc2c1C=NC12CN3CCN(CN(C3)C1)C2	.	.	.	44.7µM
CCOC(=O)c1ccc2c(c1)N(CC(=O)N(C)c1ccccc1)C(=O)c1ccccc1S2	/	.	/	.
O=C1NC[C@@H](CCCCN2C[C@H](Cc3ccc(O)cc3)N(Cc3ccccc3)C(=O)C2=O)N(CCc2ccc(O)cc2)C1=O	/	.	.	/
O=C(Oc1ccc(N(C(=O)c2ccncc2)S(=O)(=O)c2ccc(F)cc2)cc1)c1ccncc1	.	.	.	28µM
Cc1cc(C)c(Cn2c(=O)n(CCC(=O)NCc3ccc4c(c3)OCO4)c(=O)c3ccccc32)c(C)c1	/	.	/	.
CC(C)/C=C1\CC/C(=C\c2cccnc2)C1=O	.	.	.	25.1µM
COC(=O)CSc1ncnc2c1sc1nc(-c3ccco3)c3c(c12)CC(C)(C)OC3	.	/	/	3.98µM
O=C(c1cccs1)c1no[n+]([O-])c1C(=O)c1cccs1	.	.	28.2µM	0.1µM
CCOC(=O)CN(Cc1ccccc1)C(C(=O)NC1CCCCC1)c1ccccc1 (stereo not given)	/	.	/	.
CC[n+]1ccc(/C=C2\Sc3ccccc3N2CCCS(=O)(=O)[O-])c2ccccc21	.	.	.	/
O=C(Cn1nnc(-c2ccccc2F)n1)NCc1ccco1	.	.	.	44.7µM
CCOC(=O)c1c(-c2ccc(C)o2)csc1NC(=O)COC(=O)c1cccs1	.	.	.	14.1µM
Cc1cc(C(=O)CN2CCCC2)c(C)n1-c1ccc(F)cc1	.	.	.	44.7µM
COc1cccc(-c2nc(CS(=O)CC(=O)NC3CCCC3)c(C)o2)c1 (stereo not given)	.	.	.	?
COc1ccc(C(c2oc(CO)cc(=O)c2O)c2oc(CO)cc(=O)c2O)cc1OC	.	.	.	?
SMILES	LmPK inh	TbPYK inhibitor	RE007 growth inh	Sm TGR inh
O=[N+]([O-])c1cc(S(=O)(=O)NCCCN2CCOCC2)ccc1Cl	.	.	.	44.7µM
COc1ccc(C(C)=O)cc1COC(=O)c1cccnc1SC	.	.	.	3.16µM
Cc1cccc(N(CC(=O)NCc2ccccc2)C(=O)Cn2nnc(-c3ccc(C)o3)n2)c1	.	.	.	.
O=C1CC(c2ccccc2)Cc2[nH]c(=O)c(C(=O)Nc3ccc(OC(F)(F)F)cc3)cc21 (stereo not given)	/	.	/	.
Cc1cc(-c2ccc(S(=O)(=O)N3CCN(c4ccc(Cl)cc4)CC3)s2)on1	/	.[15.4 µM]	/	.
COc1ccc(C(C[N+](=O)[O-])c2c(-c3ccccc3)cc3ccccn23)c(OC)c1 (stereo not given)	.	.	?	56.2µM
CC[n+]1c(C)sc2c3ccsc3ccc21	.	4µM	.	.
Cc1oc(-c2ccccc2F)nc1CS(=O)CC(=O)NC1CC1 (stereo not given)	.	.	.	?
CCOC(=O)c1ccc(NC(=O)CN2Cc3ccccc3C2=O)cc1	/	.	/	.
Cc1ccc(S(=O)(=O)c2nc(-c3ccc(F)cc3)oc2N2CCN(c3ccccc3)CC2)cc1	/	.	/	.
CCOC(=O)c1c(C)nn(-c2ccc(NC(=O)/C=C/C(=O)O)cc2)c1C	.	.	.	50.1µM
O=c1c(C(c2ccc(Cl)cc2)c2c(O)nc3n(c2=O)CCCS3)c(O)nc2n1CCCS2	.	.	.	1.8µM
CC(=O)C1=C(c2cccc([N+](=O)[O-])c2)N(C(C)=O)n2c(C)nnc2S1	.	.	.	22µM
